Screens as filed in PubChem.
Most compounds without a hit are left out; they make up all but 9.9% or so of the library.
SW480 rerep: inducers of DNA re-replication in SW480 colon cancer cells. SW480 DNA re-replication, Hoechst DNA content imaging, 48 h. Potency, µM (top dose mostly 46.1 µM), inactives show at the top dose re-replication activation, usual class: activators. 1.8% of 340,000 active; note: potency is the fitted concentration of half-maximal effect; % of control where 0% means no effect; nearly all actives have a fitted effect of over 55% in size
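Compounds, transferred as 23 nL by pin tool, were incubated with cells for 48 hr; DNA content per nucleus was then quantified by Hoechst staining and fluorescence plate imaging.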
IL-1B inflam inh: blocks inflammasome-driven IL-1 beta release; THP-1 LPS/ATP IL-1B secretion, AlphaLISA, 16 h; hits give low values; activity change, % at 57.5 µM; 4.7% of 360,000 active; in the data active = activity change below about -50%; inconclusive = mostly about -30% to -49%; note: % is set by controls: 0 for no effect and ±100 for the full control effect
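Secreted IL-1B measured by AlphaLISA bead assay after 16 h compound exposure of THP-1 cells; compounds (final up to 57.5 uM) added 1 h before LPS (250 ng/mL) and ATP (1.25 mM) stimulation; lower signal means less secretion.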
KB-3-1 tox: kills parental KB-3-1 adenocarcinoma cells. KB-3-1 viability, CellTiter-Glo ATP luminescence, 72 h. 1.4% of 400,000 active. Potency, µM (series often up to 46.1 µM), most hits filed as cytotoxic; note: potency is the fitted concentration of half-maximal effect; % is set by controls: 0 for no effect and ±100 for the full control effect; nearly all actives have a fitted effect of over 60% in size
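Luminescent ATP read-out (CellTiter-Glo) measures survival of drug-naive KB-3-1 cells after 72 h compound exposure at 37 °C. Titration series was screened from lowest to highest concentration, with DMSO vehicle plates as background controls.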
MCF10A rerep: induces DNA re-replication in MCF 10a normal breast cells. MCF 10A DNA re-replication, Hoechst nuclear intensity, 48 h. Potency, µM (series often up to 46.1 µM), without a hit: at the top dose activity, positive = re-replication, hits mostly activators. 2.9% of 350,000 active. AID 624296; note: potency is the fitted concentration of half-maximal effect; % of control where 0% means no effect; nearly all actives have a fitted effect of over 50% in size
KB-V1 cytotox: kills drug-selected multidrug resistant KB-V1 cells; 3.4% of 400,000 active; KB-V1 MDR cells viability, CellTiter-Glo, 72 h; Potency, µM (highest dose often 46.1 µM), most hits filed as cytotoxic; AID 1347076; note: potency is the fitted concentration of half-maximal effect; % is set by controls: 0 for no effect and ±100 for the full control effect; nearly all actives have a fitted effect of over 60% in size
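Cytotoxicity toward P-gp-expressing KB-V1 cells was determined as loss of CellTiter-Glo luminescence after 72 h at 37 degrees C. Compounds were tested in quantitative HTS format across a concentration range, with curves fitted to normalized data.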
The depositor's hits bear a star. Unless noted, calls come from the whole dose curve; as a rule, active = well fitted curve in the direction sought with a large enough effect; inconclusive = small, poorly fitted or top-dose-only effect, or another doubt; inactive = no such curve, though single readings can be large; an effect the other way counts as inactive or inconclusive.

Screening CCN(C(=O)CSc1nc2ccccc2n1CCc1ccccc1)C1CCS(=O)(=O)C1 (stereo unspecified) returned SW480 rerep inconclusive, IL-1B inflam inh -9.7, KB-3-1 tox inactive, MCF10A rerep inconclusive and KB-V1 cytotox inconclusive.
For Cc1nnc(SCC(=O)c2c(N)n(C)c(=O)n(C)c2=O)n1Cc1ccccc1 the results were SW480 rerep -1.6%, IL-1B inflam inh -53.7*, KB-3-1 tox inconclusive, MCF10A rerep 9.6% and KB-V1 cytotox inactive.
For Cc1ccc(-c2cc(C(=O)Nc3cc(C)on3)c3ccccc3n2)cc1 the results were SW480 rerep inconclusive, IL-1B inflam inh 22.6, KB-3-1 tox inactive, MCF10A rerep 11.6% and KB-V1 cytotox inactive.
COc1ccccc1NC(=O)Cn1nnc(-c2ccccc2NS(=O)(=O)c2ccccc2)n1 was read as SW480 rerep inconclusive, IL-1B inflam inh 4.3, KB-3-1 tox inconclusive, MCF10A rerep 6.7% and KB-V1 cytotox 5.8µM*.
For CCCN(CCC)Cc1c(C(=O)N/N=C/C(C)=C\c2ccccc2)nnn1-c1nonc1N the results were SW480 rerep 19.4%, IL-1B inflam inh -68.1*, KB-3-1 tox inactive, MCF10A rerep 13.8% and KB-V1 cytotox inactive.
For COc1cccc(NC(=O)c2ccccc2-c2nc(-c3ccccc3)no2)c1 the results were SW480 rerep 2.9%, IL-1B inflam inh -4.2, KB-3-1 tox inactive, MCF10A rerep -1.6% and KB-V1 cytotox inconclusive.
Screening CCCCOC(=O)Nc1ccc(N2CCOCC2)cc1 returned SW480 rerep -0.7%, IL-1B inflam inh -11.0, KB-3-1 tox inactive, MCF10A rerep 0.7% and KB-V1 cytotox inactive.
`Cn1c(=O)c(=O)n(C)c2cc([N+](=O)[O-])c([N+](=O)[O-])cc21` gave SW480 rerep 8.4%, IL-1B inflam inh -101.4*, KB-3-1 tox inactive, MCF10A rerep inconclusive and KB-V1 cytotox inactive.
CCc1ccccc1OCC(=O)NC1CCCC1 was read as SW480 rerep -6.7%, IL-1B inflam inh -2.9, KB-3-1 tox inactive, MCF10A rerep 1.5% and KB-V1 cytotox 13µM*.
Screening CCN(C(=O)CSc1nc2ccccc2n1CC(=O)NCc1ccc(OC)cc1)c1ccccc1 returned KB-3-1 tox inactive and KB-V1 cytotox inactive.
`COc1cccc(/C=C2/C(=O)NN(c3ccc(F)cc3)C2=O)c1` gave SW480 rerep -1.6%, IL-1B inflam inh -22.2, KB-3-1 tox inactive, MCF10A rerep inconclusive and KB-V1 cytotox inactive.
C[C@@H]1C[C@H]2[C@@H]3CCC4=CC(=O)C=C[C@]4(C)[C@@]3(Cl)[C@@H](O)C[C@]2(C)[C@@]1(OC(=O)c1ccco1)C(=O)CCl was read as SW480 rerep inconclusive, IL-1B inflam inh -89.0*, KB-3-1 tox inconclusive, MCF10A rerep 7.9% and KB-V1 cytotox inconclusive.
Screening CC1=Nc2cc(C(=O)NCCCOC(C)C)ccc2Sc2ccccc21 returned SW480 rerep inconclusive, IL-1B inflam inh 12.8, KB-3-1 tox inconclusive, MCF10A rerep 7.31µM* and KB-V1 cytotox inconclusive.
`CCCc1n[nH]c2c1/C(=N/O)CC(c1ccccc1)C2` (stereo unspecified) gave SW480 rerep 4.9%, IL-1B inflam inh inconclusive, KB-3-1 tox 25.9µM*, MCF10A rerep 7.0% and KB-V1 cytotox inconclusive.
`C[C@@H]1CC2C3CCC4=CC(=O)C=C[C@]4(C)[C@@]3(F)[C@@H](O)C[C@]2(C)[C@@]1(O)C(=O)COC(=O)c1cccc(S(=O)(=O)O)c1` (stereo partly specified) gave SW480 rerep -5.3% and MCF10A rerep 4.2%.
For Cc1ccc(SCc2nc3ccccc3n2CC(=O)Nc2ccc(Cl)cc2)cc1 the results were SW480 rerep 16.3%, IL-1B inflam inh -2.3, KB-3-1 tox inactive, MCF10A rerep inconclusive and KB-V1 cytotox inactive.
For O=S(=O)(c1ccc(N2CC=C(c3ccccc3)CC2)nc1)N1CCCC1 the results were SW480 rerep inconclusive, IL-1B inflam inh -92.6*, KB-3-1 tox inconclusive, MCF10A rerep 23.1µM* and KB-V1 cytotox 8.2µM*.
Screening CCc1ccccc1NC(=O)Nc1cnccn1 returned SW480 rerep -42.6%, IL-1B inflam inh -22.7, KB-3-1 tox inactive, MCF10A rerep 13.9% and KB-V1 cytotox inactive.
`CCOC(=O)Cc1csc(NC(=O)c2ccc(S(=O)(=O)N3CCCC3)cc2)n1` gave SW480 rerep -3.2%, IL-1B inflam inh -53.5*, KB-3-1 tox inactive, MCF10A rerep -8.8% and KB-V1 cytotox inactive.
Screening COc1ccc(CNC[C@H]2O[C@@H](n3ccc(=O)[nH]c3=O)[C@H](O)[C@@H]2O)cc1 returned IL-1B inflam inh 5.0, KB-3-1 tox inactive and KB-V1 cytotox inactive.
Screening O=C(COc1ccc(-c2nnco2)cc1)NCc1ccccc1Cl returned SW480 rerep -11.9%, IL-1B inflam inh -0.9, KB-3-1 tox inactive, MCF10A rerep 5.1% and KB-V1 cytotox inactive.
For COc1ccc(C2OC(=O)CC2C(=O)NC2CCCCCC2)cc1OC (stereo unspecified) the results were SW480 rerep inconclusive, IL-1B inflam inh -18.0, KB-3-1 tox inactive, MCF10A rerep 6.7% and KB-V1 cytotox 13µM*.
`CC1=Nc2ccccc2/C1=C/c1ccc(N(C)C)cc1` gave KB-3-1 tox inactive and KB-V1 cytotox inactive.
`O=C(c1c[nH]c(C(=O)C(Cl)(Cl)Cl)c1)c1c(F)cccc1F` gave SW480 rerep inconclusive, IL-1B inflam inh -98.7*, KB-3-1 tox inactive, MCF10A rerep inconclusive and KB-V1 cytotox inactive.
`COc1ccc(/C=C(/C(=O)c2ccc(Cl)cc2Cl)n2cncn2)cc1` gave SW480 rerep 2.6%, IL-1B inflam inh -15.6, KB-3-1 tox inactive, MCF10A rerep inconclusive and KB-V1 cytotox inactive.
Screening CCc1nnc(NC(=O)CSc2nccn2-c2cccc(C)c2C)s1 returned SW480 rerep inconclusive, IL-1B inflam inh 49.0, KB-3-1 tox inconclusive, MCF10A rerep inconclusive and KB-V1 cytotox inactive.
Screening CC(NC(=S)Nc1cccc(C(F)(F)F)c1)C(C)(C)C (stereo unspecified) returned SW480 rerep inconclusive, IL-1B inflam inh -80.9*, KB-3-1 tox inactive, MCF10A rerep 2.7% and KB-V1 cytotox inactive.
`Nc1c(-c2ccc(Cl)cc2)cnn1-c1cccc([N+](=O)[O-])c1` gave SW480 rerep -0.5%, IL-1B inflam inh -1.3, KB-3-1 tox inconclusive, MCF10A rerep 3.8% and KB-V1 cytotox inconclusive.
For O=C(N/N=C/c1ccc([N+](=O)[O-])o1)c1cc(-c2ccc(-c3ccccc3)cc2)nc2ccccc12 the results were SW480 rerep 1.3µM*, IL-1B inflam inh -8.1, KB-3-1 tox inconclusive, MCF10A rerep 0.92µM* and KB-V1 cytotox inactive.
OCC1O[C@H](O[C@H]2C(O)C(O)C(O)O[C@@H]2CO)C(O)C(O)C1O (stereo partly specified) was read as SW480 rerep 0.0% and MCF10A rerep -4.2%.
For Cc1ccc(S(=O)(=O)N2CCC(C(=O)N/N=C/c3ccccc3[N+](=O)[O-])CC2)cc1 the results were SW480 rerep inconclusive, IL-1B inflam inh -0.7, KB-3-1 tox inactive, MCF10A rerep -3.0% and KB-V1 cytotox 13µM*.
